Values without a mark were called inactive. Some of the results follow. The source made the active and inactive calls.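 How the source made its calls, unless noted: active means inhibition above the hit cutoff set in the earlier primary screen (cut at about 27% in these data); inactive means the rest.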
What was measured:
[1] = test system: HIV-1 integrase (multimerization); experiment: HIV-1 IN multimer formation enhancers, counter-screen for LEDGF/p75 integration inhibitor project, biochemical, TR-FRET (AID 1053131; in the data active means activation above about 8.9%); settings: TR-FRET HIV-1 integrase multimerization, at 7.7 µM, active compounds read high
[2] = TR-FRET optical interference artefacts, confirmation, artefact control for LEDGF/p75-dependent integration inhibitor project, biochemical, HIV-1 IN multimerization (AID 1053135;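 active means inhibition above the mean over all tested compounds plus 3 SD, which no compound reached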); settings: TR-FRET optical interference counterscreen, at 7.7 µM, active compounds read high
[3] = test system: HIV-1 integrase / human LEDGF/p75 complex; experiment: inhibitors of HIV-1 IN-LEDGF/p75 DNA integration, confirmation, biochemical, TR-FRET (AID 1053136; in the data active means inhibition above about 14%); settings: TR-FRET LEDGF/p75-dependent HIV-1 integration, at 3.7 µM, active compounds read high
[4] = target: Protein phosphatase methylesterase 1 (Homo sapiens) (UniProt Q9Y570); experiment: PME-1 inhibitor activity retest, confirmation, biochemical, fluorescence polarization, FP-Rh probe, triplicate (AID 2171); settings: recombinant PME-1, FP-Rh probe fluorescence polarization; at 5.9 µM; active compounds read high
[5] = target: Platelet-activating factor acetylhydrolase (Homo sapiens) (UniProt Q13093); experiment: pPAFAH (PLA2G7) enzyme inhibitors, confirmation, biochemical, fluorescence polarization, human (AID 463230;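 active means mean inhibition of the triplicate above the hit cutoff set for the earlier primary screen, cut at about 25% in these data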); settings: recombinant pPAFAH, FP-Rh probe fluorescence polarization; at 3.39 µM; active compounds read high
[6] = target: Nuclear receptor coactivator 3 (Homo sapiens) (UniProt Q9Y6Q9); experiment: SRC3 coactivator transcriptional activity inhibitors, confirmation, cell-based, luminescence, quadruplicate (AID 588792;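 active means mean inhibition over 43.08%, the solvent-only control mean plus 3 SD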); settings: HEK293 GAL4-SRC3 luciferase reporter, at 3.6 µM, active compounds read high
[7] = test system: transactivating tegument protein VP16 (Human herpesvirus 1), Gal4-VP16 luciferase reporter; experiment: VP16 transactivation inhibitors, counter-screen for SRC3 inhibitor project, cell-based, luminescence, high throughput (AID 588794; in the data active means inhibition above about 30%); settings: mammalian cells, VP16-driven luciferase reporter luminescence; at 3.6 µM; active compounds read high
[8] = StAR promoter reporter inhibitors, counter-screen for LRH-1 inverse agonist project, cell-based, luminescence, high throughput (AID 651611; in the data active means inhibition above about 28%); settings: StAR promoter luciferase reporter counterscreen, at 3.6 µM, active compounds read high
[9] = target: Nuclear receptor subfamily 5 group A member 2 (Homo sapiens) (UniProt O00482); experiment: LRH-1 (NR5A2) inverse agonists, retest, confirmation, cell-based, luminescence (AID 651613; in the data active means inhibition above about 42%); settings: cell-based LRH-1 luciferase reporter, inverse agonism; at 3.6 µM; active compounds read high
[10] = target: Steroidogenic factor 1 (Homo sapiens) (UniProt Q13285); experiment: SF1 (NR5A1) inverse agonists, counter-screen for LRH-1 inverse agonist project, cell-based, luminescence, high throughput (AID 651614; in the data active means inhibition above about 44%); settings: cell-based SF1 luciferase reporter, at 3.6 µM, active compounds read high
[11] = VP16 transactivation reporter inhibitors, counter-screen for LRH-1 inverse agonist project, cell-based, luminescence, high throughput (AID 651615; in the data active means inhibition above about 33%); settings: Gal4-VP16 luciferase reporter cells, at 3.6 µM, active compounds read high
[12] = target: Glutathione S-transferase omega-1 (Homo sapiens) (UniProt P78417); experiment: GSTO1 inhibitor hit confirmation, counter-screen for RBBP9 inhibitor project, biochemical, fluorescence polarization, triplicate (AID 2176;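 active means inhibition above the primary screen's cutoff, its mean inhibition plus 3 SD, cut at about 35% in these data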); settings: recombinant GSTO1, probe fluorescence polarization; at 5.96 µM; active compounds read high
[13] = target: Nuclear receptor coactivator 1 (Homo sapiens) (UniProt Q15788); experiment: SRC1 coactivator transcriptional activity inhibitors, confirmation, cell-based, luminescence, quadruplicate (AID 588820;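 active means mean inhibition above 46.68%, the untreated control wells mean plus 3 SD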); settings: HEK293 GAL4-SRC1 luciferase reporter, at 3.6 µM, active compounds read high
[14] = VP16 transactivation inhibitors, counter-screen for SRC1 inhibitor project, cell-based, luminescence, high throughput (AID 588824; in the data active means inhibition above about 25%); settings: cell-based VP16 transactivation luciferase luminescence; at 3.6 µM; active compounds read high
[15] = test system: transactivating tegument protein VP16 (Human herpesvirus 1); experiment: VP16 transactivation reporter inhibitors, counter-screen for SRC2 inhibitor project, cell-based, luminescence, single concentration (AID 652007; in the data active means inhibition above about 36%); settings: cell-based VP16 transactivation luciferase reporter, at 8.9 µM, active compounds read high
[16] = target: Nuclear receptor coactivator 2 (Homo sapiens) (UniProt Q15596); experiment: SRC2 coactivator transcriptional activity inhibitors, confirmation, cell-based, luminescence, HEK293, triplicate (AID 652008;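 active means mean inhibition above 46.5%, the solvent-only control mean plus 3 SD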); settings: HEK293 GAL4-SRC2 luciferase reporter, at 8.9 µM, active compounds read high
[17] = growth loss of phage-infected E. coli expressing H. pylori AddAB, confirmation, AddAB inhibitor project, absorbance, E. coli V3065, T4 phage, triplicate (AID 488942;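 active means mean inhibition above a set limit taken from the earlier primary screen, cut at about 13% in these data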); settings: OD, at 11.9 µM, active compounds read high
[18] = growth loss of RecBCD+ E. coli with mutant T4 phage, counter-screen for AddAB inhibitor project, absorbance, V66 E. coli (AID 488955;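 active means mean inhibition above the mean of solvent-only control wells plus 3 SD, cut at about 4% in these data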); settings: OD growth, at 11.9 µM, active compounds read high
[19] = bacterial viability inhibition counter-screen, confirmation, counter-screen for AddAB inhibitor project, absorbance (AID 488956; in the data active means inhibition above about 25%); settings: absorbance (AddAB counterscreen), at 11.9 µM, active compounds read high
[20] = target: Oxytocin receptor (Homo sapiens) (UniProt P30559); experiment: human OXTR agonists, confirmation, fluorescence, CHO-OTR cells, triplicate (AID 434963;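 active means mean activation above about 20% derived from the earlier single-dose screen, limit read from the data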); settings: Fluo-8 calcium fluorescence, agonist, at 3 µM, active compounds read high
[21] = target: Vasopressin V1a receptor (Homo sapiens) (UniProt P37288); experiment: V1a receptor agonists, calcium signal, counter-screen for OXTR agonist project, triplicate, fluorescence, CHO-V1R cells (AID 434991;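 active means mean activation over triplicate exceeds the hit threshold set in the earlier primary screen, cut at about 20% in these data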); settings: Fluo-8 calcium fluorescence, at 3 µM, active compounds read high
[22] = target: Protein-arginine deiminase type-4 (Homo sapiens) (UniProt Q9UM07); experiment: human PAD4 inhibitors, confirmation, biochemical, fluorescence polarization (AID 488796;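 active means mean inhibition across replicates above the hit cutoff set by the earlier primary screen, cut at about 15% in these data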); settings: recombinant PAD4, RCA probe fluorescence polarization; at 6.36 µM; active compounds read high
[23] = growth loss of phage-infected RecBCD+ E. coli, confirmation, RecBCD inhibitor project, absorbance, E. coli V66, T4 gene 2 phage (AID 651982;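 active means mean inhibition over triplicates exceeding the hit threshold derived in the original primary screen, cut at about 11% in these data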); settings: E. coli V66 + T4 2- phage, growth OD; at 11.9 µM; active compounds read high
[24] = E. coli viability inhibition, counter-screen for RecBCD inhibitor project, absorbance, high throughput (AID 651983; in the data active means inhibition above about 20%); settings: absorbance (OD) growth, at 11.9 µM, active compounds read high
[25] = growth loss of phage-infected AddAB-carrying E. coli, confirmation, counter-screen for RecBCD inhibitor project, absorbance, E. coli V3065, T4 phage (AID 651984;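 active means mean inhibition above the solvent-only control wells' mean plus 3 SD, cut at about 22% in these data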); settings: E. coli expressing H. pylori AddAB + T4 phage, OD growth; at 11.9 µM; active compounds read high

Chain of Platelet-activating factor acetylhydrolase (Homo sapiens) (Q13093 whole entry, looked up, the tested form may be a part): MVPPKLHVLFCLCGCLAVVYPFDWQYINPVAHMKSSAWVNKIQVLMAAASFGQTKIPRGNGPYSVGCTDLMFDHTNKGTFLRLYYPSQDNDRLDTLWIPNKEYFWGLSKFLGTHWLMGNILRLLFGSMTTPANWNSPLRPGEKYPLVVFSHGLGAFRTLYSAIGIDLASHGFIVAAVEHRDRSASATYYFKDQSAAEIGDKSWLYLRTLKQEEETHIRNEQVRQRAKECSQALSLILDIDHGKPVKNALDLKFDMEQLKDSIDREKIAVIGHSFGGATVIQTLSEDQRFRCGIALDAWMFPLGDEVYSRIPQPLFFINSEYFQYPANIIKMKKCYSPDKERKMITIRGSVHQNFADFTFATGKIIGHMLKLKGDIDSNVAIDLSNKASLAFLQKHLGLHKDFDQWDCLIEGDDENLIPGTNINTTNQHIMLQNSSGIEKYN
Chain of Nuclear receptor coactivator 3 (Homo sapiens) (Q9Y6Q9 whole entry, looked up, the tested form may be a part): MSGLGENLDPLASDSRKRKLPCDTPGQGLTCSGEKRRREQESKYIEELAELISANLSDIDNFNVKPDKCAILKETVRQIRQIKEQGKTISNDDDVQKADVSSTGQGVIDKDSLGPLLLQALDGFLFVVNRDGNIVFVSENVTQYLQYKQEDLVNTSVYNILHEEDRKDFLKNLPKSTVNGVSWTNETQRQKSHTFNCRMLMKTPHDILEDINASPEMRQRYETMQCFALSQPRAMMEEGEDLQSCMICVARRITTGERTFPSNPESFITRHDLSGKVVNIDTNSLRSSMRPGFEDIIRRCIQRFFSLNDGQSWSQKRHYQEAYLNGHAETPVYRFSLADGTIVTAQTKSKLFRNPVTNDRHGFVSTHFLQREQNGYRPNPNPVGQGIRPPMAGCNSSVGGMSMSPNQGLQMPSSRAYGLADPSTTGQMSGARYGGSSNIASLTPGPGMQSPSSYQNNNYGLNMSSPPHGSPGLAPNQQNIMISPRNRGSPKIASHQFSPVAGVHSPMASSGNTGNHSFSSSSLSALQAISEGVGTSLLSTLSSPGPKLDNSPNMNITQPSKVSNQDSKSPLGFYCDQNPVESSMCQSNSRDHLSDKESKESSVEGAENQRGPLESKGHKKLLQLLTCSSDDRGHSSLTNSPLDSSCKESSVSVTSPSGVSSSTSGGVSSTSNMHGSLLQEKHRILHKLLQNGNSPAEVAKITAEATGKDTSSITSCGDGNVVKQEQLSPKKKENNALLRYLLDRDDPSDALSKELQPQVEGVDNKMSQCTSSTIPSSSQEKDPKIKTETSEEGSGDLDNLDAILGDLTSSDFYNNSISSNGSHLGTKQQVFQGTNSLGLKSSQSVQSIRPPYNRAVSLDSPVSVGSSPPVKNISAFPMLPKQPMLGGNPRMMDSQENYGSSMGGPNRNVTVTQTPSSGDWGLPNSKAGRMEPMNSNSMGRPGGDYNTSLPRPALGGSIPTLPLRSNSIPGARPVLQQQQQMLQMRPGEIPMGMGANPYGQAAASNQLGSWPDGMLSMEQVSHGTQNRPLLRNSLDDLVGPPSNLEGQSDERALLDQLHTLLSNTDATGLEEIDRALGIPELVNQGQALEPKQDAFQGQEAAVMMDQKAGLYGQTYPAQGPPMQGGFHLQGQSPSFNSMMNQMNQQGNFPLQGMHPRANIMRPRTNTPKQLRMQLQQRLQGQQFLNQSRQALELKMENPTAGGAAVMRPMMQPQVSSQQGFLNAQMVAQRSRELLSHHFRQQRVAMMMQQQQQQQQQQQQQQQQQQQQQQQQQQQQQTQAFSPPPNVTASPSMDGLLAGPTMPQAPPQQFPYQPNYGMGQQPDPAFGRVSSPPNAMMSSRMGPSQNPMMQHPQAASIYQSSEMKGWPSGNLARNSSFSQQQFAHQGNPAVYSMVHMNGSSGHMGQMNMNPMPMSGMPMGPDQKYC
Chain of Protein phosphatase methylesterase 1 (Homo sapiens) (Q9Y570 whole entry, looked up): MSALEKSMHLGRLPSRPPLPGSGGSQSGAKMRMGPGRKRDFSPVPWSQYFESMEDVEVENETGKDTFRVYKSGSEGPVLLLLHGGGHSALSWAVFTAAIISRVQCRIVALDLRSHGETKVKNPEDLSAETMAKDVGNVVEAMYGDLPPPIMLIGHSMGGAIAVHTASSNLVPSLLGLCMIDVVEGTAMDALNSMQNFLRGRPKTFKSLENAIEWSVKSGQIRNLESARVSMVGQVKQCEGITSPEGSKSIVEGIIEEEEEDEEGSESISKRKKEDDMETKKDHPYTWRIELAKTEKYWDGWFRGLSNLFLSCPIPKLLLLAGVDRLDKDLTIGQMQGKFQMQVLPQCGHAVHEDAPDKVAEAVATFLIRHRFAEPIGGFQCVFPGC
Chain of Steroidogenic factor 1 (Homo sapiens) (Q13285 whole entry, looked up, the tested form may be a part): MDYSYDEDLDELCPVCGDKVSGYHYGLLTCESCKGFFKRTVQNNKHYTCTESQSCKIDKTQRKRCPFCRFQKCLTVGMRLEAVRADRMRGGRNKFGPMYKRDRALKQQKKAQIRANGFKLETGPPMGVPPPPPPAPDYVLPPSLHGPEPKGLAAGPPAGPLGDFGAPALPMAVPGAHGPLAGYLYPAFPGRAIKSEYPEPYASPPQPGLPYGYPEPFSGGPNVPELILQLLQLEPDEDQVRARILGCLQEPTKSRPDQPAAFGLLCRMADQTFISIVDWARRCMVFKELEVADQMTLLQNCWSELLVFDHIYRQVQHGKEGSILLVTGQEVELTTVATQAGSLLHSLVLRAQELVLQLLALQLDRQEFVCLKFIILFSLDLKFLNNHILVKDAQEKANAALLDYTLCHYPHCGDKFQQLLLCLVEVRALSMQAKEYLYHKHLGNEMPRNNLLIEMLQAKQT
Chain of Nuclear receptor subfamily 5 group A member 2 (Homo sapiens) (O00482 whole entry, looked up): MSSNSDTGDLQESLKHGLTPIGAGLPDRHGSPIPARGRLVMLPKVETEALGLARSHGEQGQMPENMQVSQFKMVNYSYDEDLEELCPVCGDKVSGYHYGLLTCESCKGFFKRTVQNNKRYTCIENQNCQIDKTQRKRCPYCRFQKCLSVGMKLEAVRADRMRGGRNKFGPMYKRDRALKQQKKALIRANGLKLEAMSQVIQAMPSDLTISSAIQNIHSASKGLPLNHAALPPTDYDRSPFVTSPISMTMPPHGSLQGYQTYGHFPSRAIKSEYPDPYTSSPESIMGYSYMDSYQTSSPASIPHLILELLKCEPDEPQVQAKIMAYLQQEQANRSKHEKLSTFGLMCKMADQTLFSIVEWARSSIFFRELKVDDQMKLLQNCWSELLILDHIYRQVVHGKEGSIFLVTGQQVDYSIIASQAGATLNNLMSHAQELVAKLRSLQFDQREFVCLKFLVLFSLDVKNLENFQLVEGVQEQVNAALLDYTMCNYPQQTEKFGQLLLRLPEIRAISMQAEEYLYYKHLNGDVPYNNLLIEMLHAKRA
Chain of Nuclear receptor coactivator 2 (Homo sapiens) (Q15596 whole entry, looked up, the tested form may be a part): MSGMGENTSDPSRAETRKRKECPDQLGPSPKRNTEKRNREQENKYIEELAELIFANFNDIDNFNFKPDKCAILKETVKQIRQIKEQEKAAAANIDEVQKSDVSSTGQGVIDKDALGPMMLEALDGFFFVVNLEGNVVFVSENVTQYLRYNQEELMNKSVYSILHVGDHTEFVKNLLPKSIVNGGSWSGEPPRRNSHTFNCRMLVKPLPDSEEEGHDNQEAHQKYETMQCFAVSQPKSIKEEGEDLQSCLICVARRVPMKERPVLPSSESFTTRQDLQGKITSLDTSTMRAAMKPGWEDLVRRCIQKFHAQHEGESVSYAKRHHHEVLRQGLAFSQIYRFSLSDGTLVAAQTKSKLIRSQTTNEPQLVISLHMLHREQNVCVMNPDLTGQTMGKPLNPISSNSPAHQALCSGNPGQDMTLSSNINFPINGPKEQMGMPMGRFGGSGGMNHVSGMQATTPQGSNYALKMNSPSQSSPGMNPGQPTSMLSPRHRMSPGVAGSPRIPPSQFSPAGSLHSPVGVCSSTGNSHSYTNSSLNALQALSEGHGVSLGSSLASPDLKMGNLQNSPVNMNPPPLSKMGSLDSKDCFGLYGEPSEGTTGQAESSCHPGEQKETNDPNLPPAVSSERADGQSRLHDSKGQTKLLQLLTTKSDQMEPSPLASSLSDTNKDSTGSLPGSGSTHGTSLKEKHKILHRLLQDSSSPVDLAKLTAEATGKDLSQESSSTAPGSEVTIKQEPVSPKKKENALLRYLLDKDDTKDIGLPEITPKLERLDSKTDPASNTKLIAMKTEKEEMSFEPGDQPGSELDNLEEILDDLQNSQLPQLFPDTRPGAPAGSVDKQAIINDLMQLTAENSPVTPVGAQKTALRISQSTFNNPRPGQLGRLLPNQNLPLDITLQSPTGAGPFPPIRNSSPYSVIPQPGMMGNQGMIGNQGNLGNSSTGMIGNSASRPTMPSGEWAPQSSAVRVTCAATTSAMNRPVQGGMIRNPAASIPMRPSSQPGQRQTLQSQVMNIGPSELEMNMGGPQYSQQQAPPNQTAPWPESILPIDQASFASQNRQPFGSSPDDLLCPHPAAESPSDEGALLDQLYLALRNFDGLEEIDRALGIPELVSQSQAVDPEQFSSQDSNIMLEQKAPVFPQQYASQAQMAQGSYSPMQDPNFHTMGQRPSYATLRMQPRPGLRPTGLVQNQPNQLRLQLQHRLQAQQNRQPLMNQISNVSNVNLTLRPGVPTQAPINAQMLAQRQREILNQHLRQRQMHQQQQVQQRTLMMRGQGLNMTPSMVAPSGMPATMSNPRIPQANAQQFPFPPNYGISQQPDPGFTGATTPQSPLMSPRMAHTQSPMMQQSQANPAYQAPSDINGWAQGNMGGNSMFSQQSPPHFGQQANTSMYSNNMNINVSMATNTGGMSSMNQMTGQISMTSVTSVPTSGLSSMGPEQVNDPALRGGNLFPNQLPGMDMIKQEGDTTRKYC
Chain of Glutathione S-transferase omega-1 (Homo sapiens) (P78417 whole entry, looked up, the tested form may be a part): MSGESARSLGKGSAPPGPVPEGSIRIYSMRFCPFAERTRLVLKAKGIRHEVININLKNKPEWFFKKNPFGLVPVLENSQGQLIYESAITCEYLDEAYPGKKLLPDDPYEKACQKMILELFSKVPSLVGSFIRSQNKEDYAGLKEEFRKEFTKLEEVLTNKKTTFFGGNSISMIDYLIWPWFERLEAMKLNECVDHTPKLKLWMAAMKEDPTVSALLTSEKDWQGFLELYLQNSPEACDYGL

SMILES: Cc1cc(/C=C2/C(=O)NC(=O)N(Cc3ccco3)C2=O)c(C)n1-c1ccc(C(=O)O)cc1
- activation [1]: 5.24%
- inhibition [2]: -26.4%
- inhibition [3]: 36.5% (active)

SMILES: Cc1oc(-c2ccccc2)nc1CN1C(=O)CN=C(c2ccccc2)c2ccccc21
- inhibition [4]: 66.1% (active)

SMILES: COC(=O)c1nc(-c2ccc3c(n2)C(=O)C(N)=C(OC)C3=O)c(N)c(-c2ccc(OC)c(OC)c2O)c1C
- inhibition [4]: 67.4% (active)

SMILES: Cc1c(C(=O)O)cccc1-n1c(C)cc(/C=C2\C(=O)NC(=O)N(c3ccc4c(c3)OCO4)C2=O)c1C
- activation [1]: 0.15%
- inhibition [2]: -0.77%
- inhibition [3]: 22.9% (active)

SMILES: NCCc1ccc(S(=O)(=O)F)cc1
- inhibition [5]: 71.9% (active)

SMILES: NP(=O)(OCCCc1ccccc1)Oc1ccccc1Cl (configuration not stated)
- inhibition [4]: 86.4% (active)

SMILES: C=C1C(C)C2C(Cc3ccccc3)NC(=O)C23OC(=O)/C=C/C(O)CCCC(C)C/C=C/C3C1O (configuration not stated)
- inhibition [6]: 10.6%
- inhibition [7]: 22.1%

SMILES: Oc1c(Br)c(Br)c(Br)c(Br)c1Br
- inhibition [4]: 84.2% (active)

SMILES: COc1ccc(OC(=O)N(C)C)c(CN(C)C)c1
- inhibition [6]: 5.12%
- inhibition [7]: -6.66%

SMILES: C[n+]1c2ccccc2nc2ccc(NCCO)cc21
- inhibition [4]: 35% (active)

SMILES: O=c1[nH]c(=O)n(CCC2=CCCCC2)c(O)c1C=NC1CCN(Cc2ccccc2)CC1
- inhibition [6]: -0.53%
- inhibition [7]: 36.4% (active)

SMILES: Cn1ncnc2c(=O)n(C)c(=O)nc1-2
- inhibition [4]: 43.2% (active)
- inhibition [8]: 76.9% (active)
- inhibition [9]: 92.6% (active)
- inhibition [10]: 84.3% (active)
- inhibition [11]: 87.6% (active)

SMILES: O=P(Oc1ccccc1)(Oc1ccccc1)C(O)c1ccccc1 (configuration not stated)
- inhibition [4]: 78.1% (active)

SMILES: O=C1CC(=O)N(Cc2ccccc2)C(=O)N1CCCCCCN1C(=O)CC(=O)N(Cc2ccccc2)C1=O
- inhibition [5]: 4.95%

SMILES: COC(=O)C1CN(C#N)N(c2ccc(Cl)cc2)C12c1ccccc1-c1ccccc12 (configuration not stated)
- inhibition [6]: 13.6%
- inhibition [7]: 33.5% (active)

SMILES: CCNc1nc2[nH]c(=O)c3c(c2s1)OC(N)=C(C#N)C3c1cccs1 (configuration not stated)
- inhibition [12]: 7.87%

SMILES: C[n+]1c(-c2ccccc2)c2cc(N)ccc2c2ccc(N)cc21
- inhibition [4]: 83.5% (active)

SMILES: O=C1C(=O)c2ccccc2-c2ccccc21
- inhibition [4]: 42.8% (active)
- inhibition [6]: 97.1% (active)
- inhibition [7]: 95.2% (active)
- inhibition [13]: 95.1% (active)
- inhibition [14]: 93.5% (active)
- inhibition [15]: 96.5% (active)
- inhibition [16]: 98.8% (active)

SMILES: CC(=O)c1ccc2c(c1)C1C(Cl)C(Sc3ccccc3[N+](=O)[O-])CC1C(c1ccccc1)N2 (configuration not stated)
- inhibition [4]: 23.8%

SMILES: CN(C)S(=O)(=O)c1cc(C(=O)N2CCC(C(=O)O)(c3ccccc3)CC2)ccc1Cl
- inhibition [17]: 85.5% (active)
- inhibition [18]: 1.24%
- inhibition [19]: 26.1% (active)

SMILES: NP(=O)(Oc1ccc(Cl)cc1)Oc1ccc(Cl)cc1
- inhibition [4]: 63.4% (active)

SMILES: CCC(=O)c1cn(Cc2ccccc2C#N)c2ccccc12
- inhibition [4]: 19.9%

SMILES: CCN(CC)S(=O)(=O)c1cc(NC(=O)C(C)N2CC=C(c3ccccc3)CC2)ccc1C (configuration not stated)
- inhibition [4]: 43.7% (active)

SMILES: O=C(CF)NC(Nc1cccc2cccnc12)C(Cl)(Cl)Cl (configuration not stated)
- inhibition [4]: 53% (active)

SMILES: O=C(O)COc1ccccc1/C=C1\C(=O)NC(=O)N(CCC2=CCCCC2)C1=O
- inhibition [12]: 9.09%

SMILES: Nc1c(C(=O)NCc2ccco2)c2nc3ccccc3nc2n1CCN1CCOCC1
- inhibition [4]: 7.2%

SMILES: CC(=O)c1ccc2c(c1)C1C(Cl)C(Sc3ccccc3[N+](=O)[O-])CC1C(C(=O)O)N2 (configuration not stated)
- inhibition [4]: 25.9%

SMILES: O=P(CCl)(Nc1ccccc1)C(Cl)(Cl)Cl (configuration not stated)
- inhibition [4]: 45.2% (active)

SMILES: O=c1[nH]c(=S)[nH]c(O)c1N=Nc1ccc(S(=O)(=O)N2CCc3ccccc32)cc1
- inhibition [4]: 46% (active)
- inhibition [8]: 35% (active)
- inhibition [9]: 49.8% (active)
- inhibition [10]: 47.9% (active)
- inhibition [11]: 7.96%

SMILES: Cc1nn(-c2ccccc2)c(C)c1NC(=O)COC(=O)Cc1ccccc1
- inhibition [5]: 43.1% (active)

SMILES: CCCCNS(=O)(=O)c1ccc(OCC(=O)N2CCN(Cc3ccc4c(c3)OCO4)CC2)cc1
- inhibition [6]: 10.7%
- inhibition [7]: 26.6%

SMILES: Cc1nc2c(=O)n(C)c(=O)nc-2n(C)n1
- inhibition [4]: 33% (active)
- inhibition [8]: 78.3% (active)
- inhibition [9]: 94.5% (active)
- inhibition [10]: 83.4% (active)
- inhibition [11]: 90.8% (active)
- inhibition [15]: 62.6% (active)
- inhibition [16]: 77.8% (active)

SMILES: CC(Cc1ccccc1)NCCC(c1ccccc1)c1ccccc1 (configuration not stated)
- activation [20]: 11.2%
- activation [21]: 4.33%

SMILES: Cc1ccccc1NP(=O)(Oc1ccccc1F)Oc1ccccc1F
- inhibition [4]: 43.5% (active)

SMILES: CC(=O)c1ccc2c(c1)C1C(Cl)C(Sc3ccccc3[N+](=O)[O-])CC1C(c1ccccc1[N+](=O)[O-])N2 (configuration not stated)
- inhibition [4]: 20.4%

SMILES: COc1ccccc1C1=NCc2nnc(CSC)n2-c2ccc(Cl)cc21
- inhibition [22]: 12.9%

SMILES: C[C@H]1CCC/C=C/C2C[C@H](O)CC2[C@H](O)/C=C/C(=O)O1 (some centres not stated)
- inhibition [6]: 69.2% (active)
- inhibition [7]: 80.2% (active)

SMILES: N#Cc1ccccc1Cn1cc(C(=O)C2CC2)c2ccccc21
- inhibition [4]: 66.3% (active)

SMILES: O=[N+]([O-])c1cnc2ccc3ccccc3c2c1
- inhibition [17]: 103% (active)
- inhibition [18]: 21.8% (active)
- inhibition [19]: 63.5% (active)
- inhibition [23]: 18.2% (active)
- inhibition [24]: 20.3% (active)
- inhibition [25]: 76.8% (active)
